In the OligoGym collection:
Note: reference of the scale not given here.

Each sequence was assayed against CDKL2 (assay: pooled miR-30 sensor sort-seq; sequence = guide strand). Details: shRNA.
In the case of TTTGTCATCGTCACTTTCTAAG, the sensor-assay potency score (higher = more potent) is reported as -0.977.
TTTAGTAACTTGATTTCTCGCA showed a sensor-assay potency score (higher = more potent) of 0.263.
Sequence TTTAACTGTAGTTCTTGGGAAA has a sensor-assay potency score (higher = more potent) of -0.938.
TTAGATAAAGAAACATTTCTGG showed a sensor-assay potency score (higher = more potent) of 0.295.
For TTCAACTAAGGAATCATCTTTT, the sensor-assay potency score (higher = more potent) was 0.409.
Sequence TTTCAGGCAACCTTACTCCAGC has a sensor-assay potency score (higher = more potent) of -0.594.

What follows are sequences tested against CDKN2B in the same assay as above. Details: shRNA.
Sequence TTTACTGCATAAGTGCATCTAT has a sensor-assay potency score (higher = more potent) of 0.135.
TGCGCAGGTACCCTGCAACGTC showed a sensor-assay potency score (higher = more potent) of -1.43.
Sequence TTGGAGTGAACGCATCGACTGC has a sensor-assay potency score (higher = more potent) of -0.833.
ATCATGCACCGGTCGGGTGAGA gave a sensor-assay potency score (higher = more potent) of -1.72.
For TATAATGATCAAGCAACCCTGG, the sensor-assay potency score (higher = more potent) was 0.0689.
TATTTCTTAGTCTGACCTCTGC was tested, and the sensor-assay potency score (higher = more potent) was -0.197.
TTAACTGAGAGCCACTAGTTAT showed a sensor-assay potency score (higher = more potent) of -1.26.
TTTAGCATCTGTCGTCGCTTGC showed a sensor-assay potency score (higher = more potent) of 0.0347.
AGGTACCCTGCAACGTCGCGGT was tested, and the sensor-assay potency score (higher = more potent) was -1.5.
For TTCCAGGAGCTGTCGCACCTTC, the sensor-assay potency score (higher = more potent) was -0.732.
Sequence TTTTTCAGCAATCTTTTGGGAA has a sensor-assay potency score (higher = more potent) of -0.00426.
For TGCACCGGTCGGGTGAGAGTGG, the sensor-assay potency score (higher = more potent) was -1.46.
In the case of TGTCGCACCTTCTCCACTAGTC, the sensor-assay potency score (higher = more potent) is reported as -0.304.
TCATCCTGTGTAGTCTGCCTGC showed a sensor-assay potency score (higher = more potent) of -0.705.
TAATTTACTGCATAAGTGCATC showed a sensor-assay potency score (higher = more potent) of -0.823.
TAGCATCTGTCGTCGCTTGCAC showed a sensor-assay potency score (higher = more potent) of -0.163.
TTGACTCCGTTGGGATCCGCGC gave a sensor-assay potency score (higher = more potent) of -1.43.
In the case of TCCCGAAACGGTTGACTCCGTT, the sensor-assay potency score (higher = more potent) is reported as -1.06.
In the case of TAAGAAAATAAAGTCGTTGTGG, the sensor-assay potency score (higher = more potent) is reported as 0.511.
With TTTCTTAGTCTGACCTCTGCAC the sensor-assay potency score (higher = more potent) was 0.0018.
For TAGTCTGACCTCTGCACCCTGA, the sensor-assay potency score (higher = more potent) was -1.07.
Work on AAACGGTTGACTCCGTTGGGAT yielded a sensor-assay potency score (higher = more potent) of -1.42.
Work on TTTTAGCATCTGTCGTCGCTTG yielded a sensor-assay potency score (higher = more potent) of 0.0607.

The sequences below were run against CEACAM7 in the same assay as above. Details: shRNA.
Work on TATCTTTGTTCTCCACCGGATT yielded a sensor-assay potency score (higher = more potent) of -1.29.
Sequence TAACGTTCTGGATCAGCAGGGT has a sensor-assay potency score (higher = more potent) of 0.257.
AACTCTAACAGGGACCACCGTG showed a sensor-assay potency score (higher = more potent) of -1.13.
TTCATTCACAAGATTTTCTTTT showed a sensor-assay potency score (higher = more potent) of -0.349.
With ATATCCTATAATTCGATAGTTG the sensor-assay potency score (higher = more potent) was -1.04.
TTCTTTTATAACGTGTAGGGTA gave a sensor-assay potency score (higher = more potent) of -0.399.
With TGACTCATAGCGGACATTCAGG the sensor-assay potency score (higher = more potent) was -0.817.
TTGACTTATATTTTTTACATAT was tested, and the sensor-assay potency score (higher = more potent) was -1.26.
AAGATTTTCTTTTATAACGTGT showed a sensor-assay potency score (higher = more potent) of 0.163.
Sequence TATCCTATAATTCGATAGTTGG has a sensor-assay potency score (higher = more potent) of -0.535.
TCGATAGTTGGCATGCACCCTT gave a sensor-assay potency score (higher = more potent) of -0.656.
